Assay results reported in PubChem BioAssay AID1159580 (chemical genetic matrix, 2015).
About 2,000 (36%) of roughly 5,500 compounds were called active. About 18% were inconclusive and are not listed. Rule as the data show it: active = normalized growth mostly below about 0.91 (no sharp cut-off); inconclusive = no clear call, values can overlap the other calls; inactive = mostly above about 0.92. The list shows a part of the results.

Assay: chemical genetic growth profiling, strain panel (AID 1159580);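 also: tested at 20 µM; growth read once vehicle control cultures reached saturation at 30 °C; 1 = growth at the plate median or of vehicle wells; lower values mean less growth of the strain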
Conditions: growth OD

Measured: normalized growth

CC(=O)OC(C)(C)[C@@H]1Cc2cc3ccc(=O)oc3cc2O1
inactive: S. cerevisiae deletion strains, locus YJR066W, strain TOR1, hits give low values 0.928 | S. cerevisiae deletion strains, locus YJR075W, strain HOC1, hits give low values 0.992 | S. cerevisiae deletion strains, locus YKL009W, strain mrt4, hits give low values 1.03 | S. cerevisiae deletion strains, locus YKL068W, hits give low values 1.01 | S. cerevisiae deletion strains, locus YKL085W, strain MDH1 (second series), hits give low values 0.998 | S. cerevisiae deletion strains, locus YKL085W, strain MDH1, hits give low values 0.998 | S. cerevisiae deletion strains, locus YKL160W, strain elf1, hits give low values 1.02 | S. cerevisiae deletion strains, locus YKL190W, strain CNB1, hits give low values 1.01 | S. cerevisiae deletion strains, locus YKR001C, strain vps1, hits give low values 1 | S. cerevisiae deletion strains, locus YKR026C, strain gcn3, hits give low values 0.957 | S. cerevisiae deletion strains, locus YKR091W, strain srl3, hits give low values 0.975 | S. cerevisiae deletion strains, locus YLL001W, strain dnm1, hits give low values 0.984 | S. cerevisiae deletion strains, locus YLL026W, hits give low values 0.97 | S. cerevisiae deletion strains, locus YLL041C, strain sdh2, hits give low values 0.984 | S. cerevisiae deletion strains, locus YLR027C, strain aat2, hits give low values 0.962 | S. cerevisiae deletion strains, locus YLR039C, strain RIC1, hits give low values 1.07 | S. cerevisiae deletion strains, locus YLR058C, strain SHM2, hits give low values 0.999 | S. cerevisiae deletion strains, locus YLR102C, strain apc9, hits give low values 1 | S. cerevisiae deletion strains, locus YLR113W, strain HOG1, hits give low values 1.04 | S. cerevisiae deletion strains, locus YLR221C, strain rsa3, hits give low values 1.01 | S. cerevisiae deletion strains, locus YLR258W, strain gsy2, hits give low values 0.951 | S. cerevisiae deletion strains, locus YLR262C, strain YPT6 (second series), hits give low values 1.01 | S. cerevisiae deletion strains, locus YLR262C, strain YPT6, hits give low values 1.07 | S. cerevisiae deletion strains, locus YLR268W, strain sec22, hits give low values 1.04 | S. cerevisiae deletion strains, locus YLR320W, strain mms22, hits give low values 0.956 | S. cerevisiae deletion strains, locus YLR330W, strain CHS5, hits give low values 1 | S. cerevisiae deletion strains, locus YLR342W, strain FKS1 (second series), hits give low values 0.994 | S. cerevisiae deletion strains, locus YLR342W, strain FKS1, hits give low values 0.969 | S. cerevisiae deletion strains, locus YLR357W, strain rsc2, hits give low values 0.971 | S. cerevisiae deletion strains, locus YLR370C, strain arc18, hits give low values 0.973 | S. cerevisiae deletion strains, locus YLR371W, strain rom2, hits give low values 1.03 | S. cerevisiae deletion strains, locus YLR384C, strain iki3, hits give low values 0.979 | S. cerevisiae deletion strains, locus YLR418C, strain cdc73, hits give low values 0.975 | S. cerevisiae deletion strains, locus YML016C, strain PPZ1, hits give low values 0.999 | S. cerevisiae deletion strains, locus YML032C, strain rad52, hits give low values 0.987 | S. cerevisiae deletion strains, locus YML120C, strain ndi1, hits give low values 0.99 | S. cerevisiae deletion strains, locus YML124C, strain tub3, hits give low values 0.994 | S. cerevisiae deletion strains, locus YMR058W, strain fet3, hits give low values 0.969 | S. cerevisiae deletion strains, locus YMR078C, strain ctf18, hits give low values 1.01 | S. cerevisiae deletion strains, locus YMR125W, strain sto1, hits give low values 0.941 | S. cerevisiae deletion strains, locus YMR129W, hits give low values 0.962 | S. cerevisiae deletion strains, locus YMR205C, strain PFK2, hits give low values 0.915 | S. cerevisiae deletion strains, locus YMR223W, strain ubp8, hits give low values 0.982 | S. cerevisiae deletion strains, locus YMR231W, strain pep5, hits give low values 0.968 | S. cerevisiae deletion strains, locus YMR263W, strain SAP30, hits give low values 0.997 | S. cerevisiae deletion strains, locus YMR307W, strain GAS1, hits give low values 1.03 | S. cerevisiae deletion strains, locus YNL067W, strain RPL9B, hits give low values 0.999 | S. cerevisiae deletion strains, locus YNL071W, strain lat1, hits give low values 0.985 | S. cerevisiae deletion strains, locus YNL183C, strain NPR1, hits give low values 0.983 | S. cerevisiae deletion strains, locus YNL209W, strain ssb2, hits give low values 0.975 | S. cerevisiae deletion strains, locus YNL233W, strain BNI4, hits give low values 0.988 | S. cerevisiae deletion strains, locus YNL248C, strain rpa49, hits give low values 1.02 | S. cerevisiae deletion strains, locus YNL250W, strain rad50, hits give low values 1.01 | S. cerevisiae deletion strains, locus YNL271C, strain bni1, hits give low values 1 | S. cerevisiae deletion strains, locus YNL298W, strain CLA4, hits give low values 1.01 | S. cerevisiae deletion strains, locus YNL307C, strain MCK1, hits give low values 1 | S. cerevisiae deletion strains, locus YNL322C, strain KRE1 (second series), hits give low values 0.951 | S. cerevisiae deletion strains, locus YNR049C, strain mso1, hits give low values 0.955 | S. cerevisiae deletion strains, locus YNR052C, strain pop2, hits give low values 1 | S. cerevisiae deletion strains, locus YOL012C, strain htz1 0.921 | S. cerevisiae deletion strains, locus YOL147C, strain pex11, hits give low values 0.997 | S. cerevisiae deletion strains, locus YOR001W, strain rrp6, hits give low values 1.01 | S. cerevisiae deletion strains, locus YOR061W, strain CKA2, hits give low values 1.01 | S. cerevisiae deletion strains, locus YOR069W, strain VPS5, hits give low values 1 | S. cerevisiae deletion strains, locus YOR070C, strain gyp1, hits give low values 0.995 | S. cerevisiae deletion strains, locus YOR080W, strain dia2, hits give low values 0.982 | S. cerevisiae deletion strains, locus YOR083W, strain WHI5, hits give low values 1.02 | S. cerevisiae deletion strains, locus YOR106W, strain vam3, hits give low values 1.02 | S. cerevisiae deletion strains, locus YOR136W, strain idh2, hits give low values 0.999 | S. cerevisiae deletion strains, locus YOR144C, strain elg1, hits give low values 1 | S. cerevisiae deletion strains, locus YOR184W, strain ser1, hits give low values 0.968 | S. cerevisiae deletion strains, locus YOR231W, strain MKK1, hits give low values 0.963 | S. cerevisiae deletion strains, locus YOR265W, strain rbl2, hits give low values 0.976 | S. cerevisiae deletion strains, locus YOR270C, strain vph1, hits give low values 0.935 | S. cerevisiae deletion strains, locus YOR290C, strain snf2, hits give low values 0.916 | S. cerevisiae deletion strains, locus YOR316C, strain cot1, hits give low values 0.995 | S. cerevisiae deletion strains, locus YPL051W, strain arl3, hits give low values 1 | S. cerevisiae deletion strains, locus YPL078C, strain atp4, hits give low values 0.993 | S. cerevisiae deletion strains, locus YPL106C, strain sse1, hits give low values 0.946 | S. cerevisiae deletion strains, locus YPL240C, strain hsp82, hits give low values 0.995 | S. cerevisiae deletion strains, locus YPL241C, strain CIN2, hits give low values 0.996 | S. cerevisiae deletion strains, locus YPL256C, strain CLN2, hits give low values 0.962 | S. cerevisiae deletion strains, locus YPR119W, strain clb2, hits give low values 1.02 | S. cerevisiae deletion strains, locus YPR141C, strain kar3, hits give low values 1 | S. cerevisiae deletion strains, locus YPR163C, strain tif3, hits give low values 1 | S. cerevisiae deletion strains, locus YPR167C, strain met16, hits give low values 1 | S. cerevisiae deletion strains, strain wtn01, hits give low values 1.01 | S. cerevisiae strains, strain wild type, hits give low values 1
